# Reference: PubChem BioAssay (NCATS)
# Inconclusive results are not listed. Where a call stands in place of a potency, no number is given. Active and inactive are the calls of the source. The call rests on the fitted dose curve; in most records, active means well fitted cell-killing curve with a large enough effect; inconclusive means small, poorly fitted or top-dose-only effect, or effect the other way; inactive means no such curve, though single readings can be large or run the other way.
# Assay: Quantitative High-Throughput drug screen in 47 multiple myeloma cell lines against the NCATS MIPE library collection: ARP1_JJKsccF8 cell viability assay (AID 1918928; further: nearly all actives have a fitted effect of over 40% in size)
# Details: ARP1 myeloma cells viability, CellTiter-Glo ATP, 48 h; series mostly up to 45.8 µM
# Outline: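 Cell viability inhibition in this qHTS is measured via ATP content (CellTiter-Glo) after 48 h drug exposure at 37 °C. Wells hold 500 cells; DMSO-treated wells define 100% and medium-only wells 0%.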
# Potency means the concentration at half of the fitted maximal effect.
row,SMILES,Potency
1,O=c1cc(-c2ccc(O)c(O)c2)oc2cc(O)cc(O)c12,inactive
2,CC(=O)Nc1cccc(-n2c(=O)n(C3CC3)c(=O)c3c(Nc4ccc(I)cc4F)n(C)c(=O)c(C)c32)c1,inactive
3,Cc1cnc(CNC(=O)c2c(=O)c3ccc(N4CCCN(C)CC4)nc3n3c2sc2ccccc23)cn1,9.11 µM (active)
4,NC1(C(=O)N[C@@H](CCO)c2ccc(Cl)cc2)CCN(c2ncnc3[nH]ccc23)CC1,2.09 µM (active)
5,O=C1C(c2c(O)[nH]c3ccccc23)=Nc2ccccc21,6.62 µM (active)
6,Cc1cc2nc3c(=O)[nH]c(=O)nc-3n(CC(O)C(O)C(O)CO)c2cc1C (stereo unspecified),4.69 µM (active)
7,CC(C)(CO)[C@@H](O)C(=O)NCCC(=O)O,1.66 µM (active)
8,COc1ccc(-c2cc3nccn3c(Nc3ncccc3C(N)=O)n2)cc1OC,4.69 µM (active)
9,C=CCc1cccc(C=NNC(=O)CN2CCN(Cc3ccccc3)CC2)c1O,9.35 µM (active)
10,CCN1C[C@H](C)n2c(c(O)c3c(=O)n(Cc4ccc(F)c(Cl)c4)nc(C(=O)NC)c32)C1=O,inactive
11,Cc1cc2c(cc1C1(c3ccc(C(=O)O)cn3)CC1)C(C)(C)CCC2(C)C,26.4 µM (active)
12,NS(=O)(=O)c1cc(Cl)c(Cl)c(S(N)(=O)=O)c1,8.33 µM (active)
13,COc1cc2ncnc(Nc3cc(Br)c(O)c(Br)c3)c2cc1OC,1.32 µM (active)
14,CN[C@@H](C)[C@H]1[C@H](O)C[C@@]2(C)[C@@H]3CC[C@H]4C(C)(C)[C@@H](NC)CC[C@@]45C[C@@]35CC[C@]12C,23.5 µM (active)
15,Cc1ccc(S(=O)(=O)OCC(=O)Nc2ccc(C(=O)O)c(O)c2)cc1,inactive
16,Cc1cnc(Nc2cccc(CN3CCOCC3)c2)nc1Nc1cccc(S(=O)(=O)NC(C)(C)C)c1,5.26 µM (active)
17,Cc1csc(-c2nnc(Nc3ccc(Oc4ncccc4-c4ccnc(N)n4)cc3)c3ccccc23)c1,5.26 µM (active)
18,COC(=O)N1CCN(Cc2cccc(NC(=O)Nc3ccc(C)nc3)c2F)CC1,inactive

# Assay: Quantitative High-Throughput drug screen in 47 multiple myeloma cell lines against the NCATS MIPE library collection: ARD_JJKsccE7 cell viability assay (AID 1918929)
# Details: ARD myeloma cell line viability, CellTiter-Glo, 48 h; series mostly up to 45.8 µM
# Outline: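 Relative luminescence from CellTiter-Glo served as the viability signal, referenced to DMSO-treated (100%) and cell-free medium (0%) controls. Treatment lasted 48 hours at 37C with 500 cells per well.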
row,SMILES,Potency
1,O=c1cc(-c2ccc(O)c(O)c2)oc2cc(O)cc(O)c12,inactive
2,CCN(CCO)CCCOc1ccc2c(Nc3cc(CC(=O)Nc4cccc(F)c4)[nH]n3)ncnc2c1,inactive
3,NC1(C(=O)N[C@@H](CCO)c2ccc(Cl)cc2)CCN(c2ncnc3[nH]ccc23)CC1,0.0469 µM (active)
4,CCc1cccc(CC)c1NC(=O)N1Cc2[nH]nc(NC(=O)c3ccc(N4CCN(C)CC4)cc3)c2C1,1.18 µM (active)
5,CC(C)(CO)[C@@H](O)C(=O)NCCC(=O)O,inactive
6,Cc1ccc2c(c1)C(=O)[C@]1(O)CCN(c3ccccc3)C1=N2,inactive
7,CC1=C(C(=O)Nc2cc3cn[nH]c3cc2F)C(c2ccc(C(F)(F)F)cc2)CC(=O)N1 (stereo unspecified),inactive
8,C=CCc1cccc(C=NNC(=O)CN2CCN(Cc3ccccc3)CC2)c1O,9.35 µM (active)
9,CCN1C[C@H](C)n2c(c(O)c3c(=O)n(Cc4ccc(F)c(Cl)c4)nc(C(=O)NC)c32)C1=O,inactive
10,CC(C)CNc1ccnc(NCc2csc(-c3ccccc3)n2)n1,5.9 µM (active)
11,NS(=O)(=O)c1cc(Cl)c(Cl)c(S(N)(=O)=O)c1,inactive
12,COc1cc2ncnc(Nc3cc(Br)c(O)c(Br)c3)c2cc1OC,13.2 µM (active)
13,CN[C@@H](C)[C@H]1[C@H](O)C[C@@]2(C)[C@@H]3CC[C@H]4C(C)(C)[C@@H](NC)CC[C@@]45C[C@@]35CC[C@]12C,inactive
14,Cc1ccc(S(=O)(=O)OCC(=O)Nc2ccc(C(=O)O)c(O)c2)cc1,inactive
15,Cn1c(=O)c(-c2c(Cl)cccc2Cl)cc2cnc(Nc3cccc(C(=O)O)c3)nc21,0.469 µM (active)
16,c1cc(OCCN2CCCCC2)cc(-c2n[nH]c3ccc(-c4ncn[nH]4)cc23)c1,2.35 µM (active)
17,O[C@@H](COc1cccc2ncccc12)CN1CCN(C2c3ccccc3[C@@H]3[C@H](c4ccccc42)C3(F)F)CC1 (stereo partly specified),inactive
18,CC1(C)CC(=O)c2c(C(F)(F)F)nn(-c3ccc(C(N)=O)c(NC4CCC(O)CC4)c3)c2C1 (stereo unspecified),inactive
19,Cc1csc(-c2nnc(Nc3ccc(Oc4ncccc4-c4ccnc(N)n4)cc3)c3ccccc23)c1,23.5 µM (active)
20,COC(=O)N1CCN(Cc2cccc(NC(=O)Nc3ccc(C)nc3)c2F)CC1,inactive

# Assay: Quantitative High-Throughput drug screen in 47 multiple myeloma cell lines against the NCATS MIPE library collection: Karpas620_DSMZ cell viability assay (AID 1918959); further: nearly all actives have a fitted effect of over 30% in size
# Details: Karpas620 myeloma viability, CellTiter-Glo ATP luminescence, 48 h; series mostly up to 45.8 µM
# Outline: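 Myeloma cells (500 per well) were exposed to MIPE 4.0 compounds by pin transfer and incubated 48 hours at 37C, 5% CO2. Viability was read as ATP by CellTiter-Glo luminescence, normalised to DMSO (100%) and media-only (0%) wells.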
row,SMILES,Potency
1,O=c1cc(-c2ccc(O)c(O)c2)oc2cc(O)cc(O)c12,inactive
2,CC(=O)Nc1cccc(-n2c(=O)n(C3CC3)c(=O)c3c(Nc4ccc(I)cc4F)n(C)c(=O)c(C)c32)c1,0.0296 µM (active)
3,Cc1cnc(CNC(=O)c2c(=O)c3ccc(N4CCCN(C)CC4)nc3n3c2sc2ccccc23)cn1,inactive
4,CCN(CCO)CCCOc1ccc2c(Nc3cc(CC(=O)Nc4cccc(F)c4)[nH]n3)ncnc2c1,inactive
5,C[C@@H](NC(=O)c1ncnc(N)c1Cl)c1ncc(C(=O)Nc2cc(C(F)(F)F)c(Cl)cn2)s1,26.4 µM (active)
6,CCC(=O)N1CCN(c2ccc(-n3c(=O)ccc4cnc5ccc(-c6cnc7ccccc7c6)cc5c43)cc2C(F)(F)F)CC1,0.0187 µM (active)
7,O=C(CO)N1CCC(c2[nH]nc(-c3ccc(Cl)cc3)c2-c2ccncn2)CC1,inactive
8,NC1(C(=O)N[C@@H](CCO)c2ccc(Cl)cc2)CCN(c2ncnc3[nH]ccc23)CC1,2.64 µM (active)
9,CN(C)CCCNC(=O)c1ccc(-c2cc(O)c3ncccc3c2)cc1,20.9 µM (active)
10,CC(C)(CO)[C@@H](O)C(=O)NCCC(=O)O,inactive
11,COc1ccc(-c2cc3nccn3c(Nc3ncccc3C(N)=O)n2)cc1OC,inactive
12,Cc1ccc2c(c1)C(=O)[C@]1(O)CCN(c3ccccc3)C1=N2,inactive
13,CC1=C(C(=O)Nc2cc3cn[nH]c3cc2F)C(c2ccc(C(F)(F)F)cc2)CC(=O)N1 (stereo unspecified),inactive
14,C=CCc1cccc(C=NNC(=O)CN2CCN(Cc3ccccc3)CC2)c1O,9.35 µM (active)
15,CCN1C[C@H](C)n2c(c(O)c3c(=O)n(Cc4ccc(F)c(Cl)c4)nc(C(=O)NC)c32)C1=O,0.0066 µM (active)
16,Cc1cc2c(cc1C1(c3ccc(C(=O)O)cn3)CC1)C(C)(C)CCC2(C)C,inactive
17,CC(C)CNc1ccnc(NCc2csc(-c3ccccc3)n2)n1,5.26 µM (active)
18,NS(=O)(=O)c1cc(Cl)c(Cl)c(S(N)(=O)=O)c1,inactive
19,CN[C@@H](C)[C@H]1[C@H](O)C[C@@]2(C)[C@@H]3CC[C@H]4C(C)(C)[C@@H](NC)CC[C@@]45C[C@@]35CC[C@]12C,inactive
20,Cc1ccc(S(=O)(=O)OCC(=O)Nc2ccc(C(=O)O)c(O)c2)cc1,inactive
21,Cn1c(=O)c(-c2c(Cl)cccc2Cl)cc2cnc(Nc3cccc(C(=O)O)c3)nc21,1.48 µM (active)
22,Cc1cnc(Nc2cccc(CN3CCOCC3)c2)nc1Nc1cccc(S(=O)(=O)NC(C)(C)C)c1,4.69 µM (active)
23,c1cc(OCCN2CCCCC2)cc(-c2n[nH]c3ccc(-c4ncn[nH]4)cc23)c1,inactive
24,O[C@@H](COc1cccc2ncccc12)CN1CCN(C2c3ccccc3[C@@H]3[C@H](c4ccccc42)C3(F)F)CC1 (stereo partly specified),inactive
25,CNc1nc(Nc2ccc(C(=O)N3CCOCC3)cc2OC)ncc1Cl,inactive
26,Cc1cccc2c1CC[C@H](CN1CCC(c3c(Cl)cccc3Cl)CC1)C[C@@H]2O,11.8 µM (active)
27,OC[C@H]1O[C@@H](OCCc2ccc(O)cc2)[C@H](O)[C@@H](O)[C@H]1O,inactive
28,COC(=O)N1CCN(Cc2cccc(NC(=O)Nc3ccc(C)nc3)c2F)CC1,inactive
